The supplement of paper PMC11732987, “Enantioselective OTUD7B fragment discovery through chemoproteomics screening and high-throughput optimisation” (Communications Chemistry, 2025)

Columns and labels:
Assay in all cases: log2 ratio of Biotin-Ahx-Ub-VS probe labelling (fragment/DMSO); higher = less target engagement (more negative = stronger competition), active = hit call of the paper (q ≤ 0.05, log2 ratio ≤ -1)
Settings in all cases: compound concentration: 200 uM; treatment time: 3 h
[1] = target: USP34 (UniProt Q70CQ2)
Outline: (§1)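 The table lists average log2 ratios of fragment over vehicle, from an unpaired t-test on global-median-normalised Spectronaut label-free quantities. Proteins with ≥2 unique peptides were used. Samples were HEK293T lysate (495 µg) treated in triplicate with fragment at 200 µM or vehicle for 3 h, then with Biotin-Ahx-Ub-VS (0.5 µM final) for 1 h, with labelled DUBs NeutrAvidin-enriched and run by diaPASEF LC-MS/MS.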

[2] = target: T1, USP36 (UniProt Q9P275)
T1 sequence (whole entry): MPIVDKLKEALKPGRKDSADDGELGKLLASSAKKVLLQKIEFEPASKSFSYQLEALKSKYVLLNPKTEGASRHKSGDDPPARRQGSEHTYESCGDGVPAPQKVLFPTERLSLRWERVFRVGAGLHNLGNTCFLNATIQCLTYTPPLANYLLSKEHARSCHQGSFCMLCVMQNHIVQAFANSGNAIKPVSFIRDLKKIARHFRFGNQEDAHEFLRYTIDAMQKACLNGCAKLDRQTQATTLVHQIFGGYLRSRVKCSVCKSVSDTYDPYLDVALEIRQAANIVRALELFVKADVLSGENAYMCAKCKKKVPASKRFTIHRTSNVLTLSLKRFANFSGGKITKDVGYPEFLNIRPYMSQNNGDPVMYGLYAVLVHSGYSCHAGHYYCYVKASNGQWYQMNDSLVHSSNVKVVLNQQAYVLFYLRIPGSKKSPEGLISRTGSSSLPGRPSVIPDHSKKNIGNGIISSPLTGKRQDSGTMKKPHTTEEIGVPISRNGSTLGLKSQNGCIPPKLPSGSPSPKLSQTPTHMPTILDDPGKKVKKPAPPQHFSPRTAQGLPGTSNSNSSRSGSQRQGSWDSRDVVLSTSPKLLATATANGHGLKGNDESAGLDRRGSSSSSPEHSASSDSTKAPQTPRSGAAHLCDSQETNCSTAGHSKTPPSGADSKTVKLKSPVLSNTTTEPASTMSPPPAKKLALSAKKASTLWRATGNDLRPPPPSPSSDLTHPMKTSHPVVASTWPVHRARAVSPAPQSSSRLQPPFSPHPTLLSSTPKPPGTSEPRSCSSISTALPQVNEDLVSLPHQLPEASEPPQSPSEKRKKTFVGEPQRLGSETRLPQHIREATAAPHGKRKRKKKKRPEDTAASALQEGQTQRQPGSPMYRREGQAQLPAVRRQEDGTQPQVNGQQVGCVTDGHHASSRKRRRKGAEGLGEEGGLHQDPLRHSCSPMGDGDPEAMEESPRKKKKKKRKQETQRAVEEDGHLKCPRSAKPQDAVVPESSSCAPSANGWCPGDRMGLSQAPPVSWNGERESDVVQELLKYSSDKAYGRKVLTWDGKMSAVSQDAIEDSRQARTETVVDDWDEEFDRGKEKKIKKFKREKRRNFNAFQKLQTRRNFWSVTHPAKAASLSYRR
Outline: as §1

[3] = target: T2, USP38 (UniProt Q8NB14)
T2 sequence (whole entry): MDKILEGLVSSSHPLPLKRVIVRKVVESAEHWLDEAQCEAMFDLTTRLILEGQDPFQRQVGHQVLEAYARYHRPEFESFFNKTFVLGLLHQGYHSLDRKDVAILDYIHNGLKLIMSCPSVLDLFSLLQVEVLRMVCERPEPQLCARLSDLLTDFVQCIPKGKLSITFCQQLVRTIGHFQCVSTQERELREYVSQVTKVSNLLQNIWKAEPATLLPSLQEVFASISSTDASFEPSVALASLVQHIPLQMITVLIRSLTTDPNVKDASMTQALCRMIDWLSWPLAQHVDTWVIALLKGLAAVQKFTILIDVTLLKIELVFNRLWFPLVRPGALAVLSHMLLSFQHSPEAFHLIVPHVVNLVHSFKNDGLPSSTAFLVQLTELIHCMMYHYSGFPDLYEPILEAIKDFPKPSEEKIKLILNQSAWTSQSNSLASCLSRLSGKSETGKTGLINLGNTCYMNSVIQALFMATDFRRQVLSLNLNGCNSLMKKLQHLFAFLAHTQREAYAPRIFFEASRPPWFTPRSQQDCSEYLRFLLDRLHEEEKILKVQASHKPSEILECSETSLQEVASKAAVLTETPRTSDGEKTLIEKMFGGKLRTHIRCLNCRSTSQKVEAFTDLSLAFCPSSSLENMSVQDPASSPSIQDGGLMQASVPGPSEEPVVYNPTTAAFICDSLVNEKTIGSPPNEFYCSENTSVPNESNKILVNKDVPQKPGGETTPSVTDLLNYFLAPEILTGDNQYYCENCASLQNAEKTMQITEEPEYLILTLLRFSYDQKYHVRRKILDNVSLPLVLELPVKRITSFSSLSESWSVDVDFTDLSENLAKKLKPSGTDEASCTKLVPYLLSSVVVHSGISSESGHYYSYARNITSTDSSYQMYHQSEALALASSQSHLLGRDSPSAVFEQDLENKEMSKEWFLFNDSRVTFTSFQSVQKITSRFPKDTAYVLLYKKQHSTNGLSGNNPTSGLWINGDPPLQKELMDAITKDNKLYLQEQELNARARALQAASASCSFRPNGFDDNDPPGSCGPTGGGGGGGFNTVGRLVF
Outline: as §1

[4] = target: T3, USP39 (UniProt Q53GS9)
T3 sequence (whole entry): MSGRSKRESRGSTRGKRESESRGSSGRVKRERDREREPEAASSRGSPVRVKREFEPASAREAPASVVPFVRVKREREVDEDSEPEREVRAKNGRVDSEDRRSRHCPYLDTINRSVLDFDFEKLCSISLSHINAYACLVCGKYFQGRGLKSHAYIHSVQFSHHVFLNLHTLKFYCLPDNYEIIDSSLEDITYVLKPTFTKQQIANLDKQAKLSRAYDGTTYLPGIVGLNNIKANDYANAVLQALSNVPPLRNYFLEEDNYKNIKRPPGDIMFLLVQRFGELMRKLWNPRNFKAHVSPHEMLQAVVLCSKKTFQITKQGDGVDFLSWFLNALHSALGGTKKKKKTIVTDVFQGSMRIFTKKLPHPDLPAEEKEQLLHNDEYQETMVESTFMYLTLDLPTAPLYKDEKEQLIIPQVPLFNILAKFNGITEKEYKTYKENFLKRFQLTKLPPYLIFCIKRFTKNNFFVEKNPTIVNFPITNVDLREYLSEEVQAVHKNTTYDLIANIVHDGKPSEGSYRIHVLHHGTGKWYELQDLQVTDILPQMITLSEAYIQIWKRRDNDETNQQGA
Outline: as §1

[5] = target: T4, USP4 (UniProt Q13107)
T4 sequence (whole entry): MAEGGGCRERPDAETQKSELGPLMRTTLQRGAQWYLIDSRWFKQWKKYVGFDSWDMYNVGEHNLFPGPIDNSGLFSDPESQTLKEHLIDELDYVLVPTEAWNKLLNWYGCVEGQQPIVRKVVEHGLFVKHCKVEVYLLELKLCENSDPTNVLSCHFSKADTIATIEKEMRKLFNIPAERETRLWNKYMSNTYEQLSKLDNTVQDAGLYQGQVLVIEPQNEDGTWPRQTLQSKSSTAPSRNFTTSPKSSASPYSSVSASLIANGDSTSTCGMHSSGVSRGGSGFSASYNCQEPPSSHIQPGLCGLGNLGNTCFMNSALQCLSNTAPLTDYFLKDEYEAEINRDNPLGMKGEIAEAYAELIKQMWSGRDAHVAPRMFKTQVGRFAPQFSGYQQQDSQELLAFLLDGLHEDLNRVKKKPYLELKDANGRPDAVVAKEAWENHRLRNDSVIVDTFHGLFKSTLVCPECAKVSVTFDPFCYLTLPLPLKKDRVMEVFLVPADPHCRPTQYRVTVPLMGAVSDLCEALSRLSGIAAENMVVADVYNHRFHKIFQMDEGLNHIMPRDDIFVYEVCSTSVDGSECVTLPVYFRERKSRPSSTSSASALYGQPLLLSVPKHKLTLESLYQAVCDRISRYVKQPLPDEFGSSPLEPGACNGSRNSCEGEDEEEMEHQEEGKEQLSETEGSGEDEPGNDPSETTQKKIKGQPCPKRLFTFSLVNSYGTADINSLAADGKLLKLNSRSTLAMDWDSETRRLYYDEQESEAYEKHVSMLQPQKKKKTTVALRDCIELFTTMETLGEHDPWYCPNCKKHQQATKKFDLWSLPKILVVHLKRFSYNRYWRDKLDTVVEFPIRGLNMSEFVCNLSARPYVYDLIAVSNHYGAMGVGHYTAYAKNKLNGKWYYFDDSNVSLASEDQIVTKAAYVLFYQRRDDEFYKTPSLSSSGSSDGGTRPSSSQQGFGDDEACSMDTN
Outline: as §1

Measured: log2 ratio of Biotin-Ahx-Ub-VS probe labelling

USP34, sequence (Q70CQ2 whole entry, the tested form may be a part): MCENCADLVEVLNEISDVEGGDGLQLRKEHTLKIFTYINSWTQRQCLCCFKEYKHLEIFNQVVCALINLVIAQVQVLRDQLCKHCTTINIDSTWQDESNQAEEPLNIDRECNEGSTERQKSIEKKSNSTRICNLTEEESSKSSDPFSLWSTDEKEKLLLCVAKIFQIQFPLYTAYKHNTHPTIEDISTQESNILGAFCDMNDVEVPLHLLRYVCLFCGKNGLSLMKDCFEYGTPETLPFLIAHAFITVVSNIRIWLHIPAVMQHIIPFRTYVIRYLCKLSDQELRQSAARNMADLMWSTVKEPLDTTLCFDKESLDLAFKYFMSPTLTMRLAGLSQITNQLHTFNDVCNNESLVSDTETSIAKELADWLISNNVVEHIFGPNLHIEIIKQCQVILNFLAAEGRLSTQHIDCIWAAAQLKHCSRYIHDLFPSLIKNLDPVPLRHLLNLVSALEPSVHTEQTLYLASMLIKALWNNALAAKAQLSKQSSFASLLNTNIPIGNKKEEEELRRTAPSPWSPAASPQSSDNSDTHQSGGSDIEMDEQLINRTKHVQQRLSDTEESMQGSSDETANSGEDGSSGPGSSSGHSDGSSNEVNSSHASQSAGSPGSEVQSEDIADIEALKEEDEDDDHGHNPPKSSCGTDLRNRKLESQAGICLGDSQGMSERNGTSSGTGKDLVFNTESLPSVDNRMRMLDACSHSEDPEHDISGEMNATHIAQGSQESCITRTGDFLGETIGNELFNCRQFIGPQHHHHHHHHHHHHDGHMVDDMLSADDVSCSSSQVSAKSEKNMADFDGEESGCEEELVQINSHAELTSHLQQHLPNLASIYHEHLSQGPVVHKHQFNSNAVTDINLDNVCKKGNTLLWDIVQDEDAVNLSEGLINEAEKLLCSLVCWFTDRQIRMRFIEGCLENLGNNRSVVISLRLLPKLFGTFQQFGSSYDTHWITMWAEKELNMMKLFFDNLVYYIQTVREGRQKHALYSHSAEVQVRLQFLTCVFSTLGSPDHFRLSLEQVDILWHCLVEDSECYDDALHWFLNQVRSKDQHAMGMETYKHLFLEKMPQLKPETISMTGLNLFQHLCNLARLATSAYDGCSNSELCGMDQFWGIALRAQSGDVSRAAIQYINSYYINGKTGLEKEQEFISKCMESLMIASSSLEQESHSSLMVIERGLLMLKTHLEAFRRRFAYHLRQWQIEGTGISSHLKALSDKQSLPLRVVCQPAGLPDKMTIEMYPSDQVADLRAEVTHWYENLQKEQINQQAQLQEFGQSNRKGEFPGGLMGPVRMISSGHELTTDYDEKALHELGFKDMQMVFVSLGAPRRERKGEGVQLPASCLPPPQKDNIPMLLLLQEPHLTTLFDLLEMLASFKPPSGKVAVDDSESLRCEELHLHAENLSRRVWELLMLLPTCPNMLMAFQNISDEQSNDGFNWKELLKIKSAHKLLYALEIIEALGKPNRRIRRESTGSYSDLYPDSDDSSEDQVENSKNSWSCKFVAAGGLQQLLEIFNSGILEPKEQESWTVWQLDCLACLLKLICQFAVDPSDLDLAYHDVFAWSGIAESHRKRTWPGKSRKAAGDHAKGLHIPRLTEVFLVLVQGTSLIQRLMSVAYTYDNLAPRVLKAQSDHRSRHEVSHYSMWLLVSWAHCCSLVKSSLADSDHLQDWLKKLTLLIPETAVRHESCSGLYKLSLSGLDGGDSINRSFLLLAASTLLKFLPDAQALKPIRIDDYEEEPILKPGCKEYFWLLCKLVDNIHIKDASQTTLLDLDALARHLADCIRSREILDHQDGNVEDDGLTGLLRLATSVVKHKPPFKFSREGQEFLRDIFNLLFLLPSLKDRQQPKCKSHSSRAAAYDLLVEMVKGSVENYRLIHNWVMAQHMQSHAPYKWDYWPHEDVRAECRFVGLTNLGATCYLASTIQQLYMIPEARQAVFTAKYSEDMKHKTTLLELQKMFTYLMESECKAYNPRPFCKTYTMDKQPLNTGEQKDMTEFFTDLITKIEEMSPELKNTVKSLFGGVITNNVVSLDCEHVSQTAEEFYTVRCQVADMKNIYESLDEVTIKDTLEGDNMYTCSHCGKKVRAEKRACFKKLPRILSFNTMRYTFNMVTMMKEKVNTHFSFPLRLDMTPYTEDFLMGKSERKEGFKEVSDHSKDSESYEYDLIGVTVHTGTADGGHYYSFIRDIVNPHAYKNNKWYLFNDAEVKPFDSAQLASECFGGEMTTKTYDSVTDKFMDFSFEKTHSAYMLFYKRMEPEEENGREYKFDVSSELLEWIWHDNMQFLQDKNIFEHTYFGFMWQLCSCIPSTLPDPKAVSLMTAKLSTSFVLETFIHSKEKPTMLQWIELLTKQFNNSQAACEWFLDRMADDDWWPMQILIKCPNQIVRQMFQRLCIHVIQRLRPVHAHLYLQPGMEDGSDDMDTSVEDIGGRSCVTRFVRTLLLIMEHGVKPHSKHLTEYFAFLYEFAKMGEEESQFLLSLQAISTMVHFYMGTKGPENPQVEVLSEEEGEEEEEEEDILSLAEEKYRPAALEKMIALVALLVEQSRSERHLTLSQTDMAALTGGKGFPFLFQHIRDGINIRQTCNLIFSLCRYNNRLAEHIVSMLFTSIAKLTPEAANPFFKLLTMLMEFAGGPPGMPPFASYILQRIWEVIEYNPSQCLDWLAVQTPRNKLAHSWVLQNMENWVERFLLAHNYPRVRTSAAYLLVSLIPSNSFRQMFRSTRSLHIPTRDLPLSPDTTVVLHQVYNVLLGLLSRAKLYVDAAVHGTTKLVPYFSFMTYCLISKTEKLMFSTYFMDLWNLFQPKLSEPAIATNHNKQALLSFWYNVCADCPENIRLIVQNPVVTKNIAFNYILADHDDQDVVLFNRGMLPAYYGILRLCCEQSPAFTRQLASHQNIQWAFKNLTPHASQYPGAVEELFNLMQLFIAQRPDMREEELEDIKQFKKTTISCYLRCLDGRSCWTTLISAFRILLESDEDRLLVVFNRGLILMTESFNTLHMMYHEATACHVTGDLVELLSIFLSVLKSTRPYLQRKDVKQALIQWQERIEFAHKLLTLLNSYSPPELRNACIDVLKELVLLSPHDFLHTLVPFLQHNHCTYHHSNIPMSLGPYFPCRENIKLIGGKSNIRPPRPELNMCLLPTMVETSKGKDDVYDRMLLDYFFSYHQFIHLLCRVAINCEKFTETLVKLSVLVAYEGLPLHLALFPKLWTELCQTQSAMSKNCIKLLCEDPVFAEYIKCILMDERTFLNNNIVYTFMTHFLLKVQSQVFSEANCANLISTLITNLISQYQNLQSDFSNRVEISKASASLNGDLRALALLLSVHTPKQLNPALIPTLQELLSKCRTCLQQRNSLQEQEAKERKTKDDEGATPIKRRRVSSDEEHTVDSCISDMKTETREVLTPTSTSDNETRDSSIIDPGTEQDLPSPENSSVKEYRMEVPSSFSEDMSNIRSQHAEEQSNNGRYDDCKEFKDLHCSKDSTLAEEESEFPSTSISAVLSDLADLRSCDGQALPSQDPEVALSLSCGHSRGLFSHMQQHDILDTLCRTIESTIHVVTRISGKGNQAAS

Cc1cccc(C(CNC(=O)CCl)N2CCOCC2)c1.Cl (stereo not given)
inactive: [1] -0.0673 | [2] 0.0549 | [3] -0.0229 | [4] -0.116 | [5] -0.165
